Results with a measured potency or affinity are listed apart.
Assay: inhibitors of CD8+ T cell–vesicle binding, dose response, mouse 2C CD8+ T cells, flow cytometry (AID 485284);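 note: drosophila derived vesicles carrying Ld MHC with QL9 peptide plus B7-1 and ICAM-1; vesicle binding seen as anti-B7-1 PE fluorescence on CD8 gated cells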
Conditions: 2C mouse CD8+ T cell-exosome binding; at 45 µM (top of the series)

| SMILES | binding remaining, % of control [%] |
| --- | --- |
| COc1ccccc1N1CCN(C(=O)C2CCCN(S(=O)(=O)c3ccc(C)cc3)C2)CC1 (centres undefined) | 132 |
| CCOC(=O)N1CCN(Cc2nc(-c3ccc(C)cc3)no2)CC1 | 78.4 |
| COc1ccc([C@H]2CC(=O)C=C(c3ccc4c5c(cccc35)CC4)C2)cc1 | 119 |
| COc1ccc(NC(=O)CSCC(=O)Nc2cccc(S(=O)(=O)N3CCCCCC3)c2)cc1 | 44.4 |
| NC(=O)CCS(=O)(=O)CCN1CCN(S(=O)(=O)c2ccc3c(c2)CCC3)CC1 | 170 |
| CCCCN1C(=O)NC(NC(=O)C2CC2)(C(F)(F)F)C1=O (centres undefined) | 136 |
| O=C(Nc1ccccc1F)C1CCCN(S(=O)(=O)c2cccc3cccnc23)C1 (centres undefined) | 105 |
| O=C(NNS(=O)(=O)c1ccc2ccccc2c1)c1cccs1 | 42.6 |
| CCOC(=O)c1sc(NC(=O)C2CC(=O)N(c3ccccc3OC)C2)nc1C (centres undefined) | 141 |
| CC(Sc1nc2ccccc2[nH]1)C(=O)NC1CCCCC1C (centres undefined) | 87.9 |
| O=C(NCc1ccccc1C(F)(F)F)C1CCC(=O)N(CCCc2ccccc2)C1 (centres undefined) | 90.8 |
| CCCNC(=O)NC(=O)CN1C(=O)NC(C)(c2ccc(C)cc2)C1=O (centres undefined) | 160 |
| CCCOc1ccc(C2=CC(=O)C[C@H](c3ccc(OC)cc3)C2)cc1 | 143 |
| Cc1cc(=O)oc2c3c(cc(OCC(=O)NCc4ccncc4)c12)OC(C)(C)CC3 | 119 |
| CCN1CCN(c2ccc(NC(=O)c3cc4ccccc4cc3OC)cc2C)CC1 | 128 |
| C/C(=N\NC(=O)c1ccco1)c1cc2ccccc2o1 | 160 |
| NC(=O)NC(=O)COC(=O)CN1C(=O)C2CCCCC2C1=O (centres undefined) | 164 |

| SMILES | binding remaining, % of control [%] |
| --- | --- |
| CCCCN(C(=O)C1CCC1)c1c(N)n(CC(C)C)c(=O)[nH]c1=O | 53.6 |
| Cc1ccc(NC(=O)COC(=O)CCc2c[nH]c3ccccc23)c(C)c1 | 138 |
| CN(C)S(=O)(=O)c1ccc(C(=O)NCCc2ccco2)cc1 | 128 |
| Cc1ccc(C(C)n2cc(C(=O)NCCN3CCN(C)CC3)nn2)cc1 (centres undefined) | 144 |
| COc1ccc([N+](=O)[O-])cc1NC(=O)c1ccc(N(Cc2ccccc2C)S(C)(=O)=O)cc1 | 99.1 |
| COc1ccc(NC(=O)[C@@H](NC(=O)c2ccccc2F)C(C)C)cc1S(=O)(=O)N1CCOCC1 | 84.7 |
| CCCc1cc(=O)[nH]c(SCC(=O)N2c3ccccc3CC2C)n1 (centres undefined) | 126 |
| CC(=O)c1cccc(NC(=O)c2ccncc2)c1 | 35.3 |
| CCOC(=O)c1cn(CC)c2cc(Cl)c([N+](=O)[O-])cc2c1=O | 128 |
| Cc1c(C)c2c(OCC(=O)NCC(O)c3ccccc3)cc3c(c2oc1=O)CCC(C)(C)O3 (centres undefined) | 72.4 |
| COc1ccccc1NC(=O)Cn1cnc2sc(C)c(S(=O)(=O)N3CCCCC3)c2c1=O | 115 |
| O=C1CC(c2nc3ccccc3[nH]2)CN1Cc1ccccc1 (centres undefined) | 207 |
| CCN1CCN(c2ccc(S(=O)(=O)N3CCOCC3)cc2NC(=O)/C=C/c2ccc(C)cc2)CC1 | 98.1 |
| C[N+]1(C)CC2([N+](=O)[O-])CC=C(Oc3ccccc3)C([N+](=O)[O-])(C2)C1 (centres undefined) | 24.8 |
| CCOc1ccc(CCNC(=O)c2cccc(-n3cnnn3)c2)cc1OCC | 164 |
| CCOc1ccc(-c2csc(NNC3=NCCCCC3)n2)cc1 | 156 |
| O=C(Cc1cccc(NC(=O)C2CCCN(C(=O)C3CC3)C2)c1)Nc1cccc(C(=O)N2CCCC2)c1 (centres undefined) | 47.2 |
